Screens deposited in PubChem BioAssay by several laboratories.
Compounds with a hit are over-represented: about 3.1% of the library has one in this group of screens.
FBA Mtb inh: Mtb FBA enzyme inhibitors, primary screen, biochemical, fluorescence, strain H37Rv; Fructose-bisphosphate aldolase (Mycobacterium tuberculosis (strain ATCC 25618 / H37Rv)), …; purified M. tuberculosis FBA, fluorescence read-out; inhibition, % at 1 µM; actives 2.3% (n = 360,000); AID 588726, 2011; in the data active means inhibition above about 27%
Target sequence (P9WQA3 whole entry, looked up): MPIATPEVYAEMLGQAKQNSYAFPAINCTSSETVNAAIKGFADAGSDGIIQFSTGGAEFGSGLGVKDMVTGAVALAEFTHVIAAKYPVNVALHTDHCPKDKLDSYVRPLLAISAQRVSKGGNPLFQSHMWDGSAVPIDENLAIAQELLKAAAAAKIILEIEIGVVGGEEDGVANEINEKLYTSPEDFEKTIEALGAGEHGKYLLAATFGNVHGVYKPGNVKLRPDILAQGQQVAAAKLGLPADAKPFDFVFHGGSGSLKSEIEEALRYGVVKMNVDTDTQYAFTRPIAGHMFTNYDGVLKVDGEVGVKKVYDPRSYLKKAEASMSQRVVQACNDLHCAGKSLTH
FadD28 binding: inhibitors of FadD28 bisubstrate probe binding, primary screen, biochemical, fluorescence polarization, single point; AID 588549, 2011; actives 0.22% (n = 360,000); inhibition, % at 12.5 µM; Mycobacterium tuberculosis FadD28 fatty-acid-AMP ligase; in the data active means inhibition above about 8.5%, passing the limit was not always enough
Mtb BioA inh: M. tuberculosis BioA enzyme inhibitors, primary screen, biochemical, plate reader, single point, HTS | 7,8-diaminopelargonic acid synthase BioA (Mycobacterium tuberculosis) | inhibition, % at 9.99 µM | purified M. tuberculosis BioA enzyme | actives 0.096% (n = 360,000); in the data active means inhibition above about 40%
SARS 3CLpro inh: SARS-CoV 3CLpro protease inhibitors, primary screen, biochemical, quenched FRET; Replicase polyprotein 1ab (Severe acute respiratory syndrome coronavirus), P0C6X7; recombinant SARS-CoV 3CLpro, quenched FRET peptide cleavage; inhibition, % at 6 µM; actives 0.14% (n = 290,000); AID 1706, 2009; in the data active means inhibition above about 12%
GDH-TPI inh: GDH-TPI coupling enzyme inhibitors, primary screen, artefact control for M. tuberculosis FBA inhibitor project, biochemical, absorbance, full deck; GDH-TPI coupled enzyme counterscreen, NADH absorbance; inhibition, % at 4.8 µM; actives 1.2% (n = 360,000); AID 588335, 2011; in the data active means inhibition above about 30%
Of the large screens only hits and unclear results are named; the others gave an inactive call.

Cc1c(C(=O)N/N=C/c2ccc(O)c(Br)c2)sc(N)c1C#N	none (no result: Mtb BioA inh)
CC(C)Cc1nc(N2CCN(C(=O)c3ccco3)CC2)c(C#N)c2c1CCCC2	none
COC(=O)C1(CCSC)NC(c2ccc(O)cc2)C2C(=O)N(c3ccc(F)cc3)C(=O)C21 (configuration not stated)	FBA Mtb inh 114
CCc1c(C(=O)N/N=C/c2sccc2C)nnn1-c1nonc1N	none
C[C@H](CO)N1C[C@H](C)[C@@H](CN(C)C)Oc2ncc(C3=CCCC3)cc2C1=O	none (no result: FBA Mtb inh, FadD28 binding, SARS 3CLpro inh, GDH-TPI inh)
O=C(N/N=C/c1c[nH]c2ccccc12)c1cc(Cl)ccc1O	FadD28 binding 16
CC1(C)CC(N2CCN(c3ccccc3)CC2)=CC(=[N+]2CCCC2)C1	GDH-TPI inh 45
CCOC(=O)c1[nH]c2ccc(C)cc2c1NC(=O)CN1CCCCC1	none
CNC[C@@H]1OCCCC[C@H](C)Oc2ccc(NC(=O)Cc3ccccc3)cc2C(=O)N([C@@H](C)CO)C[C@@H]1C	none (no result: FBA Mtb inh, FadD28 binding, SARS 3CLpro inh, GDH-TPI inh)
COc1cc(/C=N/Nc2nc(N3CCCC3)nc(N3CCCC3)n2)ccc1O	GDH-TPI inh 35
O=[N+]([O-])c1cccc(-c2ccc(/C=N/NC(=S)Nc3ccccc3)o2)c1	GDH-TPI inh 34
O=C1NC(=O)N(Cc2ccc(F)cc2)C(=O)/C1=C\c1ccc(N2CCCC2)cc1	GDH-TPI inh 33 (no result: Mtb BioA inh)
Cc1cc(Cl)ccc1OCC(=O)O	none
COc1ccc(CNC(=O)C2CCN(S(=O)(=O)c3c(C)noc3/C=C/N(C)C)CC2)cc1	GDH-TPI inh 45
Cc1ccc2nc(-c3ccc(-c4ccccn4)s3)cn2c1	FBA Mtb inh active
C[C@H]1CN([C@@H](C)CO)C(=O)c2cc(NS(C)(=O)=O)ccc2O[C@@H]1CN(C)S(=O)(=O)c1cccs1	none (no result: FBA Mtb inh, FadD28 binding, SARS 3CLpro inh, GDH-TPI inh)
O=C(Cc1cc(=O)oc2cc(O)ccc12)NN=Cc1ccc(N(CCCl)CCCl)cc1	FBA Mtb inh 182, GDH-TPI inh 56 (no result: SARS 3CLpro inh)
COc1cc(/C=C/c2ccc3cccc(O)c3n2)cc(OC)c1OC	FadD28 binding 13
C[C@H](CO)N1C[C@H](C)[C@H](CN(C)C(=O)CCC(F)(F)F)OCCCC[C@H](C)Oc2ccc(NC(=O)CCCN(C)C)cc2C1=O	none (no result: FBA Mtb inh, FadD28 binding, SARS 3CLpro inh, GDH-TPI inh)
O=C1CN(c2nc3nonc3nc2N2CCCCC2)CCN1	GDH-TPI inh 35 (no result: Mtb BioA inh)
CCN(CC)N=Nc1[nH]nc2nc(C)cc(C)c12	GDH-TPI inh 32
CC(=O)c1c(COC(=O)c2ccncc2)nc2ccccc2[n+]1[O-]	none
COc1ccc(-c2nnc(NC(=O)c3ccco3)s2)cc1	GDH-TPI inh 45
COc1ccc(NC(=O)Nc2ccc3c(c2)[C@H]2C[C@@H](CC(=O)N(C)C)O[C@@H](CO)[C@H]2O3)cc1	none (no result: FBA Mtb inh, FadD28 binding, SARS 3CLpro inh, GDH-TPI inh)
COc1ccc(/C=C2/C(=N)N3N=C(CC(=O)N4CCCC4)SC3=NC2=O)cc1	none
O=C(O)C[C@H]1C[C@H]2c3cc(NC(=O)Nc4ccc(F)cc4)ccc3O[C@H]2[C@H](CO)O1	none (no result: FBA Mtb inh, FadD28 binding, SARS 3CLpro inh, GDH-TPI inh)
COc1ccc(OC)c(/C=N/NC(=O)CCCC(=O)Nc2cccc(Br)c2)c1	FBA Mtb inh 60
COc1ccc(NC(=O)Nc2ccc3c(c2)C(=O)N([C@H](C)CO)C[C@H](C)[C@@H](CN(C)S(=O)(=O)c2ccc(OC)cc2)O3)cc1	FadD28 binding 9.4 (no result: SARS 3CLpro inh)
Cc1ccsc1/C=N/NC(=O)c1nnn(-c2nonc2N)c1CN(C)c1ccccc1	GDH-TPI inh 37
N#Cc1ccccc1NC(=O)Nc1ccccc1	FBA Mtb inh 50 (no result: Mtb BioA inh)
CNC[C@@H]1Oc2ccc(NS(=O)(=O)c3ccc(Cl)cc3)cc2C(=O)N([C@@H](C)CO)C[C@H]1C	none (no result: FBA Mtb inh, FadD28 binding, SARS 3CLpro inh, GDH-TPI inh)
CC(=O)N(C)C[C@H]1Oc2ncc(C#Cc3ccc(F)cc3)cc2C(=O)N([C@H](C)CO)C[C@H]1C	none (no result: FBA Mtb inh, FadD28 binding, SARS 3CLpro inh, GDH-TPI inh)
CCCCCCc1nc2ccccc2c(=O)n1N	FBA Mtb inh 136
CC(=O)c1ccc(NC(=O)/C(=C\c2ccco2)NC(=O)c2ccco2)cc1	GDH-TPI inh 31
O=c1[nH]c(/C=C\c2cccc(O)c2)nc(O)c1[N+](=O)[O-]	GDH-TPI inh 35
Cc1ccc(C(=O)NCc2ccc3c(c2)OCO3)c(C)c1	FBA Mtb inh 153
CCCC(=O)Nc1ccc2c(c1)OC[C@H](C)N(Cc1ccc(F)cc1)C[C@H](C)[C@@H](OC)CN(C)C2=O	none (no result: FBA Mtb inh, FadD28 binding, SARS 3CLpro inh, GDH-TPI inh)
O=C(O)c1ccc(/C=N/Nc2ncc(Cl)cc2Cl)cc1	none
CCN(CC)C1=CC(=[N+]2CCCC2)CC(C)(C)C1	GDH-TPI inh 43
CSc1ccc(C(c2c(C(=O)O)[nH]c3ccccc23)c2c(C(=O)O)[nH]c3ccccc23)cc1	FadD28 binding 38
CCCOc1cccc(-c2nnc(NC(=O)c3ccco3)s2)c1	GDH-TPI inh 49
CC(=O)c1ccc(N2CCN(C(=O)C3CCCN(c4ncnc5c4nc4n5CCCCC4)C3)CC2)cc1 (configuration not stated)	GDH-TPI inh 31
Cc1cc(=O)oc2cc(OCC(O)CN3CCN(c4ccccc4)CC3)ccc12 (configuration not stated)	none
O=C(NN=Cc1ccc(F)cc1)c1ccccc1NS(=O)(=O)c1cccs1	none (no result: SARS 3CLpro inh)
CCOc1ccc(Nc2cc(C)nc(N3CCOCC3)n2)cc1	none
CC(=O)c1ccc(OCC(O)CN2CCOCC2)cc1 (configuration not stated)	none
Cc1ccsc1/C=N/NC(=O)c1ccc2c(c1)OCCO2	GDH-TPI inh 34
CCOc1ccc(/C=N/NC(=O)c2ccc(Cn3cc([N+](=O)[O-])cn3)o2)cc1	GDH-TPI inh 42
Cc1ccc(/C=N/NC(=O)c2nnn(-c3nonc3N)c2CN(C)c2ccccc2)s1	GDH-TPI inh 34
C[C@H](CO)N1C[C@H](C)[C@@H](CN(C)Cc2ccc(Oc3ccccc3)cc2)Oc2ccc(NC(=O)CCN3CCOCC3)cc2C1=O	none (no result: FBA Mtb inh, FadD28 binding, SARS 3CLpro inh, GDH-TPI inh)
CC(=O)Oc1ccc(/C=C(\NC(=O)c2cccc(Br)c2)C(=O)Nc2ccc(C(=O)O)cc2)cc1	GDH-TPI inh 32 (no result: SARS 3CLpro inh)
COc1ccccc1NC(=O)c1c(NC(=O)CCC(=O)O)sc2c1CCCCC2	GDH-TPI inh 31.2
CN(C)C(=O)c1ccc(-c2ccc3c(c2)[C@H]2[C@H](CCN2C(=O)c2ccc4c(c2)OCO4)[C@@H](CO)N3)cc1	none (no result: FBA Mtb inh, FadD28 binding, SARS 3CLpro inh, GDH-TPI inh)
Cc1cc(/C=C2\C(=N)N3N=C(CC(=O)N4CCOCC4)SC3=NC2=O)c(C)n1-c1ccccc1	GDH-TPI inh 34
